Test results from PubChem BioAssay (NCI).
Compounds without any hit were thinned out: in the full panel of roughly 83,000, 20% have a hit.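 Growth was measured after 48 h exposure to one concentration of compound in 96-well plates. Values under 10 count as active.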 Values without a mark were called inactive. Activity calls are given as the source filed them.

Experiments:
Assay in all cases: NCI-60 one-dose screen, 48 h (100 = growth as untreated, 0 = no growth, -100 = all killed)
Details in all cases: 10 µM unless noted
[1] = test system: SR leukemia
[2] = test system: RPMI-8226 leukemia
[3] = test system: OVCAR-8 ovarian
[4] = test system: OVCAR-5 ovarian
[5] = test system: OVCAR-4 ovarian
[6] = test system: SK-OV-3 ovarian
[7] = test system: IGROV1 ovarian
[8] = test system: OVCAR-3 ovarian
[9] = test system: HS 578T breast
[10] = test system: NCI/ADR-RES ovarian
[11] = test system: T-47D breast
[12] = test system: BT-549 breast
[13] = test system: MDA-MB-435 melanoma
[14] = test system: SW-620 colon
[15] = test system: MCF7 breast
[16] = test system: HCT-116 colon
[17] = test system: HCC-2998 colon
[18] = test system: KM12 colon

SMILES	growth [1]	growth [2]	growth [3]	growth [4]	growth [5]	growth [6]	growth [7]	growth [8]	growth [9]	growth [10]	growth [11]	growth [12]	growth [13]	growth [14]	growth [15]	growth [16]	growth [17]	growth [18]
COc1cc(C2=Nc3c(N)nc(N)nc3NC(c3cccc(Nc4ccnc5cc(C(F)(F)F)ccc45)c3)C2)cc(OC)c1OC (stereo unspecified)	0.109% (active)	10.8%	68.8%	129%	74.7%	88.1%	65.6%	83.5%	62.7%	95.3%	95.4%	112%	69.2%	78.7%	37.3%	48.9%	77.2%	66.4%
CNC(=O)c1cc(Oc2ccc3nc(NC(=O)Nc4ccc(F)cc4F)sc3c2)ccn1	80.4%	72.9%	45.1%	95.2%	34.2%	76.3%	84.2%	74.7%	44.5%	45.5%	56.5%	100%	62.5%	99.9%	66.8%	20.7%	88.1%	72.6%
COc1ccc(-c2cc(-c3ccc(Cl)cc3)c(C#N)c(=O)n2CCCCC(=O)NO)cc1	40.3%	34%	53.9%	63.9%	74.9%	89.3%	69%	75%	87.8%	10.8%	83.2%	59.8%	91.1%	80%	76.7%	62.7%	84.3%	86.9%
COc1ccccc1/C=C/C1=C(C)CCC(c2ccccc2OC)C1C (stereo unspecified)	-13.2% (active)	-4.33% (active)	19.7%	28.9%	42.7%	33.4%	-48.7% (active)	-21.6% (active)	11.1%	18%	61.9%	-16.3% (active)	-3.28% (active)	18.2%	7.88% (active)	2.8% (active)	-12.5% (active)	6.67% (active)
CCCCC#Cc1c(I)n(C2OC(CO[Si](C)(C)C(C)(C)C)C3OC(C)(C)OC32)c(=O)[nH]c1=O (stereo unspecified)	-5.46% (active)	-46.9% (active)	85.7%	82.5%	70.3%	98.8%	83.8%	42.7%	100%	84.5%	12.3%	99.2%	82.9%	47.6%	62.4%	50.2%	-19.8% (active)	109%
CCCCCC(C)(O)C(C(=O)O)c1ccccc1 (stereo unspecified)	102%	101%	101%	96.1%	102%	101%	102%	119%	107%	112%	106%	101%	107%	102%	98.1%	99.2%	108%	104%
Cc1[nH]c(C2CC(c3ccc(C(F)(F)F)c(F)c3)=NN2C)c(C)c1C(=O)NCC(F)(F)F (stereo unspecified)	92.9%	92.4%	94.8%	98.4%	90.9%	105%	79.9%	107%	95.9%	98.8%	93.9%	107%	100%	103%	80.7%	101%	105%	97.8%
CCN1C(=O)N(CC)C2C1NN=c1s/c(=C\c3ccc(F)cc3)c(=O)n12 (stereo unspecified)	11.1%	21.3%	2.37% (active)	33.1%	46.4%	37.2%	23%	-25.9% (active)	12.4%	1.08% (active)	57.8%	14.5%	-38.8% (active)	19.6%	18.2%	13.6%	18.8%	7.33% (active)
CCCCC1=C(Br)C(=O)c2ncccc2C1=O	30.8%	41.7%	95.4%	112%	88.2%	90.2%	102%	57.1%	104%	96.8%	71.2%	94.4%	105%	60.2%	89.5%	62.6%	108%	96.9%
COC(=O)CNC(=O)c1ccc(NC(=O)c2[nH]c(C)c(Cl)c2Cl)c(O[C@H]2CCNC2)c1	83.7%	96.7%	101%	112%	110%	96.6%	111%	114%	92.8%	112%	101%	102%	105%	103%	105%	96.1%	115%	104%
N=C(N)c1ccc(-c2ccc(-c3ccccc3)s2)nc1	12.5%	48%	91.9%	92.9%	107%	88.6%	82.3%	95%	85%	96.7%	79.5%	98.7%	85.8%	57.4%	41.3%	46.9%	58.9%	39.4%
CCC(=C(c1ccc(OCCN(CC)CC)cc1)c1ccc(OCCN(CC)CC)cc1)c1ccc(Cl)cc1	-39.7% (active)	-48.5% (active)	-49.8% (active)	-52.8% (active)	-38.9% (active)	55.4%	-78.6% (active)	-72.2% (active)	-44.3% (active)	-33.1% (active)	-55.4% (active)	61.5%	-92% (active)	-75.5% (active)	-73.3% (active)	-87.7% (active)	-91% (active)	-82.2% (active)
CC(=O)/C(Br)=C/c1ccc(Br)o1	-18.2% (active)	67.1%	79%	95.6%	86.1%	104%	86.9%	23.5%	26.7%	93.9%	44.8%	52.1%	62.4%	15.4%	33%	-66.2% (active)	93.4%	105%
Cc1ccc2nc(/C=C/c3ccc(N(C)C)cc3)cc(C)c2c1	22.1%	34.1%	41.4%	73.1%	85.5%	31.4%	49%	-2.23% (active)	34.9%	25.2%	34.7%	32.3%	-5.17% (active)	10.9%	10.1%	22.8%	63.9%	21.5%
CCOC(=O)c1c(C)n2c(=O)cc(C)c3c(OC(C)=O)c(OC(C)=O)cc1c32	17.8%	42.3%	62.2%	99.2%	34.6%	103%	76.9%	6.3% (active)	91.4%	33%	52.7%	80.3%	83.3%	34.8%	62.2%	23.3%	84.4%	86.7%
Nc1ncc(-c2ccc3ncnc(N4CCc5cc(F)c(Cl)cc54)c3c2)cn1	36.5%	20.8%	45.4%	27%	54.6%	29.4%	9.49% (active)	37.9%	13.2%	50.4%	8.79% (active)	33.7%	55.8%	66.4%	24.3%	46.9%	61.5%	58%
CC(C)(C)n1cc(-c2ccnc(NCCNS(=O)(=O)c3ccc(C(F)(F)F)cc3)c2)c(-c2ccccc2)n1	35.9%	81.1%	89.2%	108%	84.8%	97.8%	97.3%	94.5%	99.6%	91.5%	62.5%	93.7%	100%	99.2%	63%	58.9%	111%	96.7%
